Data as given in PubChem BioAssay AID686978 (National Center for Advancing Translational Sciences (NCATS), 2013).
Out of some 420,000 compounds screened, about 64,000 (15%) were called active. About 27% were inconclusive and are not listed. The list is a sample of the results. Values without a mark were called inactive. Calls follow the shape of the dose curve; as a rule, active = well fitted inhibition curve with a large enough effect; inconclusive = small, poorly fitted or top-dose-only effect; inactive = flat fitted curve, though single readings scatter.

Assay: qHTS for Inhibitors of human tyrosyl-DNA phosphodiesterase 1 (TDP1): qHTS in cells in absence of CPT; also: nearly all actives have a fitted effect of over 55% in size
Settings: DT40 Tdp1-/- hTDP1 cells, no CPT, ATP luminescence, 48 h; activity change, negative = growth inhibition: at 46.2 µM (top of the series)
In short: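 Seeded 400 DT40-hTDP1 cells/well (vehicle DMSO, no 20 nM CPT); pinned compounds; ≥48 hr at 37 °C; CellTiter-Glo luminescence as viability measure.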
% is scaled to controls: 0 for no effect and ±100 for the full control effect; potency is read from the fitted curve at half-maximal effect.

| SMILES | activity change, negative = growth inhibition | Potency |
| --- | --- | --- |
| Cc1cccc(OCC(=O)OCC(=O)Nc2ccc(Cl)cn2)c1 | -2.9% |  |
| O=C(NCCc1c[nH]c2ccccc12)C1CCN(Cc2ccc(Br)cc2)CC1 |  | 16.4 µM (active) |
| CC(=O)c1ccc(S(=O)(=O)Nc2ccc(-c3ccc4nncn4n3)cc2)cc1 | 13.5% |  |
| CC(C)c1ccc(NS(=O)(=O)c2ccc3[nH]cc(C(=O)NC4CCCC4)c(=O)c3c2)cc1 | -18% |  |
| O=C1NC[C@H](CCCCN2C[C@H](Cc3ccc(O)cc3)N(CC3CCCCC3)C(=O)C2=O)N(CCc2ccccc2)C1=O | -11.7% |  |
| Cc1ccc(Cl)cc1NC(=O)CSc1nccn1C | -0.404% |  |
| NC(N)=N/N=C/c1ccc(Cl)c([N+](=O)[O-])c1 |  | 10.3 µM (active) |
| COc1ccc(NC(=O)c2ccccc2CC[N+](=O)[O-])cc1 | 1.08% |  |
| Cn1c(=O)c2c(nc(NCCc3ccccc3)n2Cc2ccccc2)n(C)c1=O |  | 4.11 µM (active) |
| O=C(NCCN1CCOCC1)c1cccc(S(=O)(=O)Nc2ccc(F)cc2)c1 | -15.8% |  |
| Oc1ccc(CN2CCN(c3ncccn3)CC2)cc1 | 0.422% |  |
| c1ccc2c(c1)OC1OC2Oc2ccccc21 | -15.1% |  |
| Cc1ccc(CN2CCN(Cc3ccc(OCCO)cc3)CC2CCO)o1 (stereo unspecified) | 9.04% |  |
| CCN1CCN(C(=O)Cn2nc(C)n3c(cc4c(OC)cccc43)c2=O)CC1 | -9.41% |  |
| O=C(CN1C(=O)CSc2ncccc21)N1CCOCC1 | 0.179% |  |
| Cn1c(Nc2ccccc2)cc(=O)n(C)c1=O | 1.8% |  |
| N#Cc1c(-c2ccc(Cl)cc2)c2c([nH]c1=S)CCCC2 | -8.76% |  |
| CCC(C)c1ccc(O)c(/C=N/O)c1 (stereo unspecified) | 16.9% |  |
| CC(C)(C)c1ccc(C(=O)NCC(c2ccco2)S(=O)(=O)c2ccc(F)cc2)cc1 (stereo unspecified) |  | 20.6 µM (active) |
| COCCCN1C(=O)c2ccc(C(=O)OCC(=O)NCc3ccccc3OC)cc2C1=O | 7.9% |  |
| Cc1nn(C)c(C)c1CN(C(=O)CCc1nnc(Cc2c[nH]c3ccccc23)o1)C(C)C |  | 16.4 µM (active) |
| CC1CC(=NNC(=O)C2COc3ccccc3O2)CC(C)(C)C1 (stereo unspecified) | -27.9% |  |

| SMILES | activity change, negative = growth inhibition | Potency |
| --- | --- | --- |
| CC(C)=CCN1CCN(Cc2ccc(Oc3ncccn3)cc2)CC1CCO (stereo unspecified) | -1.59% |  |
| Cc1ccc(S(=O)(=O)N2CCN(c3ccccc3)CC2)cc1C | 3% |  |
| CN(Cc1ccco1)c1ncncc1-c1ccoc1 | -6.14% |  |
| CN(Cc1ccccc1F)C(=O)C(Cc1ccccc1)NC(=O)c1ccccc1 (stereo unspecified) |  | 16.4 µM (active) |
| Cc1ccc(Cc2cnc(N)s2)o1 | -4.35% |  |
| C=CCN1CCN(c2ccncc2S(=O)(=O)N2CCN(C)CC2)CC1 | -9.36% |  |
| O=C(COc1cc(Cl)c(Cl)cc1Cl)NCCc1ccccn1 | -8.55% |  |
| Cn1c(=O)c2c(SCC(=O)N3CCOCC3)nc(C3CC3)nc2n(C)c1=O | -17.1% |  |
| O=C(Nc1cc(C(F)(F)F)ccc1Cl)c1ccc2c(c1)CCN2S(=O)(=O)c1ccccc1 |  | 11.6 µM (active) |
| CC1(C)O[C@@H]2[C@H](O1)[C@@H](CO)O[C@H]2n1c(N2CCCCC2)nc2c(N)ncnc21 | -5.36% |  |
| COC(=O)c1ccc(CNC(=O)c2ccc3oc(C(C)C)nc3c2)cc1 | -23% |  |
| COc1ccc(C(=O)OCC(=O)Nc2cc(C)on2)cc1F | 0.457% |  |
| COc1ccc2nc(C)cc(Nc3cccc(C(=O)O)c3)c2c1 | 12.1% |  |
| COc1ccc(NC(=O)Nc2ccc3c(c2)C(=O)N([C@H](C)CO)C[C@H](C)[C@@H](CN(C)C(=O)Nc2ccc4c(c2)OCO4)O3)cc1 | -10% |  |
| Fc1ccc(/C=N/n2c(COc3ccccc3)n[nH]c2=S)cc1 | -4.74% |  |
| CC(=O)c1cccc(NC(=O)CSc2nc3c(c(=O)[nH]2)CCC3)c1 | -13.9% |  |
| COc1ccc(N(CC(=O)NC(C)(C)C)C(=O)c2ccco2)cc1 | -10.6% |  |
| Cc1ccc(CCN2CC(C(=O)O)CC2=O)cc1 (stereo unspecified) | 0.404% |  |
| O=C(O)c1ccccc1Cc1ccc(F)c2ccccc12 | 3.98% |  |
| O=C(NCc1ccc(Cl)c(Cl)c1)c1cccnc1 | -24.1% |  |
| Cc1ccn(C(CC(=O)c2ccc(Br)cc2)C(=O)O)n1 (stereo unspecified) |  | inactive |
| CCOC(=O)c1c(C)oc2nc(C)nc(N(CC(C)C)CC(C)C)c12 |  | 16.4 µM (active) |

| SMILES | activity change, negative = growth inhibition | Potency |
| --- | --- | --- |
| CCN1CCN(C(=O)c2cc3cc4ccc(OC)cc4nc3s2)CC1 | -22.2% |  |
| COCCn1c(SCC(=O)Nc2cc(OC)ccc2OC)nc2c(c1=O)SC(C)C2 (stereo unspecified) |  | 13 µM (active) |
| CCOC(=O)CNC(=O)CSc1nc2cccnc2n1CC | -5.19% |  |
| C=CCC(Nc1ccccc1)c1cccc(OC)c1OC (stereo unspecified) | -27.1% |  |
| N#Cc1cccc(CSc2nnc(CCCO)n2-c2ccccc2)c1 | -6.18% |  |
| Cc1cc(NC(=O)CSCC(=O)NC(C)c2ccccc2)no1 (stereo unspecified) | 4.75% |  |
| CCN(CC)C(=O)CSc1nc2ccsc2c(=O)n1Cc1ccccc1Cl |  | 23.1 µM (active) |
| O=C1CC2(CC(c3ccc(Cl)cc3)=NO2)C(=O)N1c1ccccc1 (stereo unspecified) | 2.88% |  |
| COc1ccc(NS(=O)(=O)c2cccc3nsnc23)cc1Cl | -1.64% |  |
| Cc1ccccc1C1=NC(C(F)(F)F)(C(F)(F)F)c2c(n(-c3ccc(F)cc3)c(=O)[nH]c2=O)N1 |  | 23.1 µM (active) |
| CCOCCOC(=O)C1=C(C)N(C)C(=O)NC1c1ccccc1F (stereo unspecified) | -14.8% |  |
| O=c1c(-c2ccc(F)c(F)c2)nc2cncnc2n1-c1ccccc1 | -15.4% |  |
| CCOC(=O)N1CCN(C(=O)c2ccc(CN(c3ccc(C)c(C)c3)S(C)(=O)=O)cc2)CC1 |  | 23.1 µM (active) |
| CSc1ccc(CNC(=O)C2(C)CCCN2C)cc1 (stereo unspecified) | -20.4% |  |
| Cc1ccc(S(=O)(=O)N(C)CC(=O)OCC(=O)N2CC(=O)Nc3ccccc32)cc1 | -9.32% |  |
| O=C(NCc1csc(-c2cccs2)n1)C1CC1 | -6.41% |  |
| O=S(=O)(c1ccc(Br)cc1)n1ccc2ccccc21 |  | 18.4 µM (active) |
| O=C1CN(C(=O)CN2C(=O)NC3(CCCCC3)C2=O)c2ccccc2N1 | -1.46% |  |
| Cc1ccc(C(c2sc3nc(C)nn3c2O)N2CCN(c3ccc(F)cc3)CC2)cc1 (stereo unspecified) | -20.8% |  |
| COc1ccc(CN2CCc3nc(Nc4ccccc4)ncc3C2)c(OC)c1OC |  | 20.6 µM (active) |
| COc1ccccc1C(=O)NC(CCSC)C(=O)NNC(=O)c1csc(N2CCOCC2)n1 (stereo unspecified) | -22% |  |
| COc1ccc(-c2cc(=O)oc3cc(OCC(=O)N[C@@H](Cc4c[nH]c5ccccc45)C(=O)O)ccc23)cc1 | 0.178% |  |

| SMILES | activity change, negative = growth inhibition | Potency |
| --- | --- | --- |
| CCCN(CCc1ccccc1)C1CCc2c(O)cccc2C1 (stereo unspecified) |  | 11.6 µM (active) |
| COC(=O)Cc1csc(/N=C/c2c(O)n(-c3cccc(C(F)(F)F)c3)c(=O)c3ccccc23)n1 |  | 16.4 µM (active) |
| CC1(C(=O)NCc2ccc3c(c2)OCO3)CCN1CCc1ccccc1 (stereo unspecified) | -29.9% |  |
| COc1ccc(C(=O)CN2C(=O)NC3(CCc4ccccc43)C2=O)c(OC)c1 (stereo unspecified) | -6.81% |  |
| Cc1ccc(-c2nnn(CC(=O)N(Cc3ccco3)C(C(=O)NC(C)(C)C)c3ccncc3)n2)o1 (stereo unspecified) | 5.93% |  |
| O=C(NCc1ccccc1Cl)C1CCCN1S(=O)(=O)c1ccc(F)cc1 (stereo unspecified) | -28.8% |  |
| O=S(=O)(c1cccc(-c2nnc(SC(F)F)n2-c2ccccc2)c1)N1CCCCC1 |  | 16.4 µM (active) |
| O=C(COc1ccc(Cl)cc1Cl)NCCCNC(=O)c1cnccn1 | -22.6% |  |
| CCc1ccccc1N1CC(c2nc3ccccc3n2CCCCOc2ccccc2)CC1=O (stereo unspecified) | -19.2% |  |
| Cc1nc2cc(NCc3cccs3)ccc2n1C | 0.0187% |  |
| O=C(N/N=C/c1cccnc1)c1cc2ccccc2cc1O | -19.2% |  |
| CCCc1nc2oc3c(=O)[nH]cnc3c2c2c1COC(C)(C)C2 | 0.996% |  |
| COc1ccc(C(CC(=O)O)NC(=O)Cc2ccccc2)cc1 (stereo unspecified) | -1.16% |  |
| COc1ccccc1OCC(=O)Nc1c2c(nn1-c1ccc(F)cc1)CS(=O)(=O)C2 | -2.31% |  |
| CCCCCCOc1ccc(OC(=O)c2cccnc2)cc1 |  | 13 µM (active) |
| O=C(COC(=O)c1cccc(Cl)c1)NC1CCCCCCC1 | 0.239% |  |
| Cc1csc[n+]1CCC1CCCCC1 |  | 10 µM (active) |
| Cc1nnc2n1N=C(c1ccc3c(c1)NC(=O)CO3)CS2 | 5.1% |  |
| CCCOc1ccc(Cc2c(O)nc(N)[nH]c2=O)cc1C | -1.45% |  |
| COc1ccc(-c2nc3ccccc3c(=O)n2CCc2ccc(O)cc2)cc1 |  | 9.2 µM (active) |
| COc1ccc(NC(=O)C2CCCN(S(=O)(=O)c3cccc4nonc34)C2)cc1Cl (stereo unspecified) | -4.62% |  |
| N/C(=N\OC(=O)CCC1CCCCC1)c1ccccn1 | -21.2% |  |

| SMILES | activity change, negative = growth inhibition | Potency |
| --- | --- | --- |
| CN(C(=O)CN1C(=O)S/C(=C\c2ccccc2F)C1=O)C1CCS(=O)(=O)C1 (stereo unspecified) | -1.69% |  |
| COc1cc2c(cc1OC)C(Cc1cc(OC)c(OC)cc1[N+](=O)[O-])=NCC2 |  | 11.6 µM (active) |
| Cc1nonc1OCCn1nnnc1N | -1.77% |  |
| Cc1nn(C(C)C(=O)N2CCOCC2)c(=O)c2nn(-c3ccccc3)c(C)c12 (stereo unspecified) | 10.9% |  |
| CC(N)C12CC3CC(CC(O)(C3)C1)C2 (stereo unspecified) | 4.71% |  |
| COc1cccc2c1OCC(C(=O)NCc1ccc(Cl)cc1Cl)=C2 | 2.01% |  |
| Cc1ccc(C(=O)NNC2=Nc3cc([N+](=O)[O-])ccc3OC2)cc1 | -28% |  |
| Cc1ccc(NC(=O)c2ccco2)cc1 | -4.11% |  |
| CCOC(=O)c1ccc(NC(=O)Cn2cc(S(=O)(=O)Cc3ccccc3F)c3ccccc32)cc1 | -26.3% |  |
| COc1ccc(S(=O)(=O)N(C)CC(=O)N2CCCC2)cc1 | 4.23% |  |
| CC1(C)OC(=O)C(=CNC(CO)C(=O)O)C(=O)O1 (stereo unspecified) | -11.9% |  |
| CSCCC(NS(=O)(=O)c1ccc(C)cc1)C(=O)N1CCCC1 (stereo unspecified) | -3.98% |  |
| CCC(=O)Nc1sc(C(=O)Nc2ccccc2)c(C)c1C(=O)OC | -26.8% |  |
| Cc1ccc2c(=O)c(C(=O)c3ccc(F)cc3)cn(CC(=O)NC3CCCCC3)c2n1 | -11.5% |  |
| CCCCN(C(=O)C1=NN(c2cc(C)ccc2C)C(=O)CC1)c1c(N)n(CCC)c(=O)[nH]c1=O | 21.6% |  |
| CC(C)CN(C(=O)Cn1c(=O)cnc2ccccc21)C1CCS(=O)(=O)C1 (stereo unspecified) | -1.96% |  |
| O=C(C1CCC1)N1CCN(c2ccccc2)CC1 | -3.02% |  |
| CCOC(=O)C1=C(O)/C(=C/c2ccc(OCC(=O)Nc3ccc(C)cc3)cc2)N=C1C | -4.71% |  |
